Compound activity deposited in PubChem by several laboratories.
SKKanGAS inh = inhibitors of SKKanGAS S. pyogenes growth in kanamycin (SK-promoter or general growth effect). BacTiter-Glo, 6 h. inhibition, % at 7.5 µM. hit rate 1.3% among 300,000;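 active means mean replicate score, as percent of positive control median, at least 50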;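 further: strain carries kanamycin resistance gene driven by streptokinase promoter and grows in 40 µg/ml kanamycin; loss of luminescence reflects streptokinase promoter inhibition or plain growth inhibition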
ATG4B inhibitor = blocks human ATG4B protease cleavage of LC3 substrate; ATG4B cleavage of LC3-PLA2, NBD-HPC fluorescence, 1 h; inhibition, % at 8.33 µM; hit rate 0.51% among 340,000; AID 504462; in the data active means inhibition above about 40%
Target sequence (Q9Y4P1 whole entry, looked up): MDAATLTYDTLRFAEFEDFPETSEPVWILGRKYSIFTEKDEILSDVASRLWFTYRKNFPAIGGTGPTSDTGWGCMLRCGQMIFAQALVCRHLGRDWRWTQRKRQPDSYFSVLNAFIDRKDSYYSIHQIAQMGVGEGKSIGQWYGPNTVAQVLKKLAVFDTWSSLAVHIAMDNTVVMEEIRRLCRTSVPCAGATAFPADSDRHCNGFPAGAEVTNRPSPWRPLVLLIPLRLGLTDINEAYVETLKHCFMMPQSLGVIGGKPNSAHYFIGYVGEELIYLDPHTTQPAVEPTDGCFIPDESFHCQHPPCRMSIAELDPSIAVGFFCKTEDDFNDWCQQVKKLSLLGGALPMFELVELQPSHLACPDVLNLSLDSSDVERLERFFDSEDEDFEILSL
TIM10 inh = inhibits growth of TIM10 yeast strain; S. cerevisiae TIM10 strain growth, BacTiter-Glo luminescence, 24 h; inhibition, % at 10 µM; hit rate 1.4% among 330,000;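 active means inhibition of 40% or more at the single tested concentration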;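 further: wild-type TIM10 isogenic control strain grown at permissive 25 °C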
PfHsp90 yeast 2 = growth inhibition of yeast expressing Plasmodium Hsp90. inhibition, % at 9.4 µM. hit rate 0.32% among 310,000. S. cerevisiae expressing PfHsp90, BacTiter-Glo ATP, 48 h; yeast lacking PDR1 and PDR3 efflux regulators;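 active means every replicate shows inhibition above about 80%, whatever the replicate mean, limit read from the data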
tim10-1 inh = growth inhibitors of tim10-1 mutant yeast | AID 463190 | hit rate 2.2% among 330,000 | S. cerevisiae tim10-1 ts strain growth, BacTiter-Glo, 24 h | inhibition, % at 20 µM;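 active means inhibition of at least 40%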;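 further: mutant grown at 25 °C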
tim23-1 inh = growth inhibitors of tim23-1 mutant yeast. S. cerevisiae tim23-1 growth, BacTiter-Glo luminescence, 24 h. inhibition, % at 20 µM. hit rate 1.3% among 330,000. AID 463212;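 active means growth inhibition of the mutant yeast at or above 50%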;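 further: temperature-sensitive mutant grown at 25 °C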
tim10-1 confirm = confirmation of tim10-1 mutant yeast growth inhibitors. shares compounds with tim10-1 inh. S. cerevisiae tim10-1 ts strain growth, BacTiter-Glo, 24 h. inhibition, % at 20 µM. hit rate 56% among 7,400. AID 463213;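 active means inhibition of yeast growth at or above a set limit in either of two repeat tests at 20 µM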;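 further: tim10-1 mutant grown at permissive 25 °C to find synthetic lethal compounds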
A number is an active result; i = inactive; ? = inconclusive; nt = no result shown; ! = not active in a repeat. Most compounds without a hit are left out; they make up all but 4.7% or so of the library.

SMILES	SKKanGAS inh	ATG4B inhibitor	TIM10 inh	PfHsp90 yeast 2	tim10-1 inh	tim23-1 inh	tim10-1 confirm
COCCNC(=S)NN(c1ccccc1)c1ccccc1	i	i	i	i	i	i	nt
Brc1ccc(Oc2nnnn2-c2ccccc2)cc1	i	i	i	i	44	i	35
CCOC(=O)c1ccc(S(=O)(=O)Nc2cc(C(C)(C)C)no2)cc1	i	i	i	nt	40.9	i	i
CCOC(=O)c1ccc(NC(=S)N2CCSC2c2ccc(Br)cc2)cc1 (stereo not given)	i	i	i	i	40.1	i	i
CCCC[C@@H]1CNC(=S)N1CCC12CC3CC(CC(C3)C1)C2	i	i	i	i	42	i	i
CN1CCN(C(=S)c2cn(Cc3ccccc3)c3ccccc23)CC1	i	i	i	i	i	i	nt
CCN(CC)C1CC(=O)N(c2cccc(Cl)c2)C1=O (stereo not given)	i	i	i	126	45	i	56
Cc1cc(C)c2c(c1C)C(=O)CCC2	nt	i	nt	i	nt	nt	nt
CCOc1cccc2sc(N(CCN(C)C)C(=O)/C=C/c3cccs3)nc12	i	i	i	i	47.0	i	32.3
CCn1c(SCC(=O)NCc2ccccc2)nc2nc3c(cc2c1=O)CCCC3	i	i	i	i	i	i	nt
Nc1nc(Cl)cc(N2CCC(c3cc(-c4ccc(Cl)cc4)n[nH]3)CC2)n1	i	i	i	i	84.4	i	73.0
CCN(CC)c1ccc(Nc2nc(-c3cccnc3)cs2)cc1	i	i	i	i	49.3	i	33.3
COc1cccc(-c2c(C(=O)N/N=C/c3ccncc3)nnn2-c2nonc2N)c1	i	i	i	i	i	i	nt
O=C(NNC(=S)NCc1ccccc1)c1ccc2c(c1)OCO2	i	i	i	i	i	i	nt
N/C(=N\OC(=O)c1ccc([N+](=O)[O-])cc1)c1cccnc1	i	i	i	i	40	i	37
COc1cc(C)c(NC(=S)Nc2ccc(Cl)c(Cl)c2)cc1OC	i	i	i	i	45	i	i
CCOC(=O)C1CCN(C2CC(=O)N(c3cccc(Cl)c3)C2=O)CC1 (stereo not given)	i	i	i	i	42	i	37
O=C(C1CCN(c2nc(-c3ccccc3)nc3c2CCC3)CC1)N1CCCC1	i	i	i	i	i	i	nt
C/C(=N/Nc1ccc([N+](=O)[O-])cc1)c1ccc(C)cc1C	i	i	i	i	42	i	i
CN1CCN(c2nc(Nc3cccc(C(F)(F)F)c3)nc(N3CCOCC3)n2)CC1	i	i	i	i	i	i	nt
O=C(Nc1ccc(F)cc1F)Nc1csc2ccccc12	i	i	i	nt	i	i	nt
C=CCC1Cc2c(cccc2[N+](=O)[O-])C(CC=C)N1 (stereo not given)	i	i	i	i	49	i	i
CC(C)Nc1nc(Cl)nc(NCCOc2ccccc2)n1	i	i	i	i	40	i	i
Cc1ccccc1C(=O)OCC(=O)N(C)c1ccccc1	i	i	i	i	52	i	31
O=C(NC12CC3CC(CC(C3)C1)C2)N1CCN(c2nc(-c3ccccc3)cs2)CC1	i	i	i	i	i	i	nt
SMILES	SKKanGAS inh	ATG4B inhibitor	TIM10 inh	PfHsp90 yeast 2	tim10-1 inh	tim23-1 inh	tim10-1 confirm
FCCCOc1ccc(-c2nccc(-c3ccc(Cl)cc3)n2)cc1	i	i	i	nt	i	i	nt
COc1ccc(C(=O)NC(=S)Nc2ccc(S(N)(=O)=O)cc2)cc1	i	i	i	i	i	i	nt
COC(=O)NCC(c1ccco1)N1CCN(c2ccc(OC)cc2)CC1 (stereo not given)	i	i	i	i	i	i	nt
O=C(CSc1nnc(-c2ccc(Cl)cc2)n1Cc1ccco1)NCc1ccc2c(c1)OCO2	i	i	i	i	i	i	nt
CSc1ccccc1NC(=O)C1CC(c2c(F)cccc2Cl)=NO1 (stereo not given)	i	i	i	i	46	i	56
Cc1ccc(CN2CCC(Oc3ccc(C(=O)NCc4ccccn4)cc3)CC2)o1	i	i	i	i	i	i	nt
COc1cc2c(C#N)c(N3CCCC3)nc(N)c2c(N)n1	i	i	i	i	43.4!	i	i
CC(C)c1cccc(C2=CC(=O)C[C@H](c3ccc4c(c3)OCO4)C2)c1	nt	i	i	i	i	i	nt
COC1=C(Nc2ccc(OC)cc2)C(=O)c2ccccc2C1=O	i	i	i	i	40.0	i	i
O=C(NC(=S)NCc1ccc(Cl)cc1Cl)c1ccco1	nt	i	i	i	i	i	nt
CC1CCCCN1C(=O)C1CCN(c2nc(-c3ccccc3)nc3c2CCC3)CC1 (stereo not given)	i	i	i	i	56.4	i	i
COCCCNC(=S)N1CCN(c2nc(-c3ccc(F)cc3)cs2)CC1	i	i	i	i	43.9	i	32.7
COCC(=O)Nc1sc2c(c1C(=O)OC)C(C(=O)OC)CC2 (stereo not given)	i	i	i	i	43.4	i	i
c1cncc(-c2nc(N3CCCCCC3)c3ccccc3n2)c1	i	i	i	i	49.6	i	32.0
O=C(COc1ccc(Br)cc1)N1CCC(c2ccccc2)C1 (stereo not given)	i	i	i	i	i	i	nt
CCOC(=O)C1=C(c2ccccc2)O/C(=C(/C#N)C(F)(F)F)S1	i	nt	i	nt	47.3	i	38.8
Cc1sc2ccc3sccc3c2[n+]1C	i	i	i	i	43.5	i	46.0
S=C(c1ccc(N2CCCC2)c(Br)c1)N1CCCCC1	i	i	i	i	44.6	i	i
CN1/C(=C\C(=O)COC(=O)CNC(=O)c2ccc3ccccc3c2)C(C)(C)c2ccccc21	i	i	i	i	44	i	i
O=C1/C(=C/c2ccccc2)SC(=S)N1CC(=O)N1CCCCC1c1cccnc1 (stereo not given)	i	i	i	i	46.9	i	i
Cc1c(C(=O)Nc2nonc2-c2ccc(F)cc2)oc2ccc(F)cc12	57	i	i	i	44	i	i
Cc1cc(Cl)ccc1N=C1N=C(N)c2ccccc21	i	i	i	i	i	i	nt
Cc1[nH][nH]c(=O)c1C(c1ccc(Br)cc1)c1c(C)[nH][nH]c1=O	i	i	i	i	i	i	nt
CC1CCc2sc(C(=O)OCC(=O)NC(N)=O)cc2C1 (stereo not given)	i	i	i	i	i	i	nt
CC(C)C1N=C(c2ccc3c(c2)OCO3)CC(c2ccccc2O)N1 (stereo not given)	i	i	i	i	i	i	nt
COc1ccc(-c2cc(-c3ccc(Cl)cc3)n[nH]2)c(O)c1	?	i	i	i	40.6	i	45.2
COc1cc(OC)c(OC)cc1/C=N/n1c(COc2ccccc2)n[nH]c1=S	i	i	i	i	i	i	nt
CCCC1CCC(C(=O)Nn2c(C)nc3ccccc3c2=O)CC1 (stereo not given)	i	i	i	i	47	i	i
